From PubChem
Sampled rows, rich in hits. Any-hit rate of the full collection: about 0.71%.
CBFb RUNX1 block = blocks binding between human CBF-beta and RUNX1; Q01196+Q13951; 230,000 tested, under 10 active; AlphaScreen CBFb-His/RUNX1-biotin binding, biochemical; Potency, µM (top dose mostly 59.8 µM), for inactives: top-dose activity, negative = inhibition, actives largely listed as inhibitors; note: % of control where 0% means no effect
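Proteins preincubated together for 20 min at RT before compound addition; 15 min later, nickel and streptavidin beads were added and left 90 min prior to AlphaScreen measurement.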
TR SRC2 fluor cs = alters Texas Red total fluorescence, flagging assay interference. TRb/SRC2 Texas Red total fluorescence interference. AID 1479. 280,000 tested, 0.29% active. Potency, µM (series often up to 106 µM), for inactives: at the top dose fluorescence change, negative = quenching; active = well fitted curve in either direction with a large enough effect; inconclusive = small, poorly fitted or top-dose-only effect; note: potency is the fitted concentration of half-maximal effect; % is set by controls: 0 for no effect and ±100 for the full control effect
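Human TRb ligand-binding domain at 0.6 uM with 20 nM Texas Red SRC2 peptide in Tris buffer containing 1 uM T3 and 5% DMSO, incubated with compound 5 h at ambient temperature. Total fluorescence (555/632 nm) calculated as parallel + 2 × perpendicular.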
Epigenetic reg = epigenetic control regulation, reporter derepression. AID 1865. 280,000 tested, 0.2% active. Potency, µM (highest dose often 53.9 µM), for inactives: top-dose GFP activation, most hits filed as activators. murine LDR cells, GFP reporter derepression, 30 h; note: potency is the fitted concentration of half-maximal effect; % of control where 0% means no effect; nearly all actives have a fitted effect of over 60% in size
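Murine LDR cells carrying a silenced, genomically integrated CMV-driven GFP reporter were exposed to compound for 30 hours at 37 C. After PBS washes, GFP-positive cells (20–120 um objects) were counted by laser-scanning microplate cytometry.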
TRb-SRC2 inh = TRbeta-SRC2 interaction inhibition; Potency, µM (doses to about 106 µM), without a hit: at the highest dose activity change, negative = inhibition, most hits filed as inhibitors; TRbeta-SRC2 peptide binding, fluorescence polarization; receptor liganded with 1 µM T3; 280,000 tested, 0.065% active; AID 1469;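 note: potency is the fitted concentration of half-maximal effect; plate controls were bound peptide for no effect and peptide without receptor for full effect; nearly all actives have a fitted effect of over 50% in size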
Target sequence (P10828 whole entry, looked up): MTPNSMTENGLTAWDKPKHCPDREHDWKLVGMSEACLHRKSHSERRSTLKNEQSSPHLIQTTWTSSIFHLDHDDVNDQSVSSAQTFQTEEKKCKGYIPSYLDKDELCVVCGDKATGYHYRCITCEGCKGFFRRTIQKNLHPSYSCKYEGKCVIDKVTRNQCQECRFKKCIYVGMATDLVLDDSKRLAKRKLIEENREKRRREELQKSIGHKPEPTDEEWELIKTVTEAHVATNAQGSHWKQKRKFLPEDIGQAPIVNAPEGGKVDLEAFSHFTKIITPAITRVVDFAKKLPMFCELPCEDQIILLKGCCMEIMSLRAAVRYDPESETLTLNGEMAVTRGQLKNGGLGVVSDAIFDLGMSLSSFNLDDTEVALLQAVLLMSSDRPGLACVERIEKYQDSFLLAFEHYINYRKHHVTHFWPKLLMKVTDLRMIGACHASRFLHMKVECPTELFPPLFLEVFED
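Quantitative HTS by FP: 0.6 uM TRb LBD, 20 nM labeled SRC2 20-mer, 1 uM T3, 5% DMSO; 5 hr ambient incubation; % activity per concentration and potencies from concentration series.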
RGS12 GoLoco inh = inhibitors of human Gai1-RGS12 GoLoco interaction (red fluorophore); P63096; Gai1:RGS12 GoLoco peptide FP, rhodamine, 10 min; 230,000 tested, 0.44% active; Potency, µM (top dose mostly 61.6 µM), inactives show at the top dose activity, negative = inhibition, hits mostly inhibitors; active = well fitted inhibition curve with a large enough effect, not every such curve was filed as active; inactive = no such curve, though single readings can be large or run the other way; note: potency is the fitted concentration of half-maximal effect; % is set by controls: 0 for no effect and ±100 for the full control effect; nearly all actives have a fitted effect of over 30% in size
Parental c127i = parental c127i cell effect of epigenetic modulator hits. AID 493065. Potency, µM, for inactives: at the highest dose fluorescent cell count, hits mostly activators. shares compounds with Epigenetic reg. mouse c127i parental cells, fluorescent cell count, 30 h. 60 tested, 20% active
HCC4017 tox = HCC4017 cytotoxicity of epigenetic modulator hits | Potency, µM (series often up to 46.1 µM), inactives show top-dose activity change, negative = cytotoxicity, actives largely listed as cytotoxic | shares compounds with Epigenetic reg | 45 tested, 30% active | AID 493071 | HCC4017 NSCLC viability, CellTiter-Glo ATP luminescence, 72 h
H358 tox = H358 cytotoxicity of epigenetic modulator hits. H358 NSCLC viability, ATP luminescence, 72 h. shares compounds with Epigenetic reg. 45 tested, 30% active. AID 493074. Potency, µM (titrated, usually from 46.1 µM), inactives show at the top dose activity change, negative = viability loss, usual class: cytotoxic
* marks the source's active call; other numbers are inactive results; ? = inconclusive; · = no result shown; [ ] = dose if it differs, or a comment. Unless noted, calls come from the whole dose curve; as a rule, active = well fitted curve in the direction sought with a large enough effect; inconclusive = small, poorly fitted or top-dose-only effect, or another doubt; inactive = no such curve, though single readings can be large; an effect the other way counts as inactive or inconclusive.

SMILES	CBFb RUNX1 block	TR SRC2 fluor cs	Epigenetic reg	TRb-SRC2 inh	RGS12 GoLoco inh	Parental c127i	HCC4017 tox	H358 tox
NC(N)=NS(=O)(=O)c1ccc(NC(=S)NC(=O)c2ccccc2)cc1	14%	0%	1%	-4%	2%	·	·	·
Cc1ccc(C(C)C)c(OCc2ccc(C(=O)N/N=C/c3cccc(O)c3O)cc2)c1	-3%	-4%	?	-2%	16%	1%	2µM*	0.56µM*
Cc1cc(NC(=O)C2CCCN(S(=O)(=O)c3cccc4nonc34)C2)ccc1Br (centres undefined)	·	-1%	?	3%	·	32µM*	·	·
CC(C)(N)C(=O)N[C@@H]1C(=O)N2[C@@H]1SC(C)(C)[C@H]2C(=O)O	·	·	·	·	6%[14.2 µM]	·	·	·
CCOC(=O)c1cnc2c(C)cc(C)cc2c1Nc1cccc(C(=O)O)c1	·	-21%	0%	6%	·	·	·	·
CC1=C/C(=N\NC(=S)Nc2cccnc2)CC(C)(C)C1	-23%	1%	6.3µM*	0%	7%	2%	?	-37%
Cc1ccc(NC(=O)c2c(C)nc3sc(C(=O)NC4CCCC4)c(N)c3c2-c2ccco2)c(C)c1	0%	1%	?	-2%	15%	?	·	·
CN(C)CCN(Cc1ccc(Cl)cc1)c1ccccn1	2%	2%	2%	3%	-5%	·	·	·
CN(C)Cc1cc(CN(C)C)c(O)c(CN(C)C)c1	·	-3%[201 µM]	·	5%[201 µM]	·	·	·	·
C/C=C/c1ccc(OCC(=O)OCC(=O)NC2CC2)c(OC)c1	8%	-2%	?	1%	3%	2%	9%	16%
CCOC(=O)c1c(NC(=O)CC2Nc3cc(C)c(C)cc3NC2=O)sc(C)c1C (centres undefined)	-6%	-1%	8.9µM*	4%	17%	?	·	·
Nc1ccc(C(=O)OCC(=O)N2CCc3ccccc3C2)cc1[N+](=O)[O-]	1%	-1%	2%	-11%	1%	·	·	·
COc1ccc(C(=O)/C=C/Sc2nc3ccccc3o2)cc1	-2%	-4%	?	-4%	2%	10%	7.9µM*	7.9µM*
O=[N+]([O-])/C(C=Nc1ccccc1O)=C\Nc1ccccc1O	-27%	3%	?	-1%	5%	4%	-11%	?
Cc1ccc(N=Cc2sc(O)c3ccccc23)c(C)c1	1%	1%	?	-1%	19%	·	·	·
CCC(=O)N1CCc2cc(Br)cc(S(=O)(=O)NCCc3ccc(C)cc3)c21	·	6%	-1%	1%	·	·	·	·
O=C(NN1C(=O)c2ccccc2NC1c1ccc([N+](=O)[O-])o1)c1ccc([N+](=O)[O-])cc1 (centres undefined)	-1%	-1%	10µM*	-1%	51%	9%	?	?
